The values below come from PubChem BioAssay (Tox21).

Values without a mark were called inactive. Records with an inconclusive call do not appear. Calls of active or inactive are those of the source. Calls come from the whole dose curve; as a rule, active = well fitted curve in the direction sought with a large enough effect in the repeat runs; inconclusive = weak or mixed curves; inactive = no such curve, though single readings can be large; an effect the other way counts as inactive or inconclusive.

Experiment [1] can be described thus: Human pregnane X receptor (PXR) small molecule agonists, qHTS cell viability counter screen (AID 1346977). Note: nearly all actives have a fitted effect of over 50% in size. The settings on record: PXR-Luc HepG2 viability, CellTiter-Fluor, 24 h; series mostly up to 92.4 µM. The essentials:
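Same-well viability read: CellTiter-Fluor added after 23 hr compound exposure, fluorescence measured 1 hr later. Cells were PXR-Luc HepG2 seeded at 2,000/well in 5% charcoal-stripped FBS medium, rested 5 hr before dosing at 37 C.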
In general terms: qHTS replaces the single test concentration by a dilution series.

Experiment [2] is described as follows: Caspase-3/7 induction in HepG2 cells by small molecules, qHTS assay (AID 1346978). Note: nearly all actives have a fitted effect of over 15% in size. As to conditions: HepG2 caspase-3/7 activation, Caspase-Glo luminescence, 17 h; series mostly up to 92.4 µM. In a few lines:
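Caspase-3/7 induction was measured by Caspase-Glo 3/7 luminescence (30 min, room temperature) after a 17 hr compound exposure of wild-type HepG2 cells seeded at 2,000 per well and pre-incubated 5 hr.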

Experiment [3] is described as follows: Caspase-3/7 induction in CHO-K1 cells by small molecules, qHTS cell viability counter screen (AID 1346979). Note: nearly all actives have a fitted effect of over 35% in size. As to conditions: CellTiter-Fluor fluorescence, 17 h; series mostly up to 92.4 µM. In a few lines:
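Cytotoxicity counter screen: CellTiter-Fluor added to compound-treated wild-type CHO-K1 cells at 16 h (37C, 5% CO2), fluorescence measured 1 h later; same wells as caspase-3/7 measurement.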

A short description of experiment [4]: Caspase-3/7 induction in CHO-K1 cells by small molecules, qHTS assay (AID 1346980). Note: nearly all actives have a fitted effect of over 15% in size. The settings on record: CHO-K1 caspase-3/7 induction, Caspase-Glo luminescence, 17 h; series mostly up to 92.4 µM. The essentials: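 Luminescent Caspase-Glo 3/7 read (30min, room temperature) quantified apoptosis induction. Cells were wild-type CHO-K1, treated with compound for 17hr at 37 C and 5% CO2.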

A short description of experiment [5]: Caspase-3/7 induction in HepG2 cells by small molecules, qHTS cell viability counter screen (AID 1346981). Note: nearly all actives have a fitted effect of over 30% in size. The settings on record: CellTiter-Fluor fluorescence, 17 h; series mostly up to 92.4 µM. In a few lines: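 Steps: seed 2,000 HepG2 cells per well; incubate 5 hr at 37 C; pin-add compounds in DMSO; incubate 16 hr; add CellTiter-Fluor; after 1 hr at 37 C and 5% CO2, read fluorescence.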

The target in experiment [6] is Nuclear receptor subfamily 1 group I member 2 (Homo sapiens) (UniProt O75469). Nature of the experiment: Human pregnane X receptor (PXR) small molecule agonists, qHTS assay (AID 1346982). Note: nearly all actives have a fitted effect of over 35% in size. As to conditions: PXR-Luc HepG2, CYP3A4 luciferase reporter, 24 h; series mostly up to 92.4 µM. In a few lines: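 Agonist mode qHTS: PXR-Luc HepG2 cells plated 5 hr before DMSO-dissolved compounds were pinned in, cultured 24 hr at 37 C, 5% CO2; ONE-Glo luminescence readout.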
Nuclear receptor subfamily 1 group I member 2 (Homo sapiens), sequence (O75469 whole entry, looked up): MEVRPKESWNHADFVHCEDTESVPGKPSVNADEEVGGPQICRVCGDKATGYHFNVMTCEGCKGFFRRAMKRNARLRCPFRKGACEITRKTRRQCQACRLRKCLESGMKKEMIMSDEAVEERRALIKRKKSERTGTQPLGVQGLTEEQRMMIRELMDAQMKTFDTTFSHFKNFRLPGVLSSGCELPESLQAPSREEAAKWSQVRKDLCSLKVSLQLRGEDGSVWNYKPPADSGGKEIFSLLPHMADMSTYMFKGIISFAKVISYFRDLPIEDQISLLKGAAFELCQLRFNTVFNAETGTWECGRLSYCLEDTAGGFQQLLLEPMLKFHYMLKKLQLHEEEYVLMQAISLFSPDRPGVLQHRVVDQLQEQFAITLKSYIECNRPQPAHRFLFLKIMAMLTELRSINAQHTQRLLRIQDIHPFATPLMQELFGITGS

Experiment [7] addresses Cytochrome P450 2D6 (Homo sapiens) (UniProt P10635). Nature of the experiment: Cytochrome P450 Family 2 Subfamily D Member 6 (CYP2D6) small molecule antagonists: luciferase reporter qHTS assay (AID 1671196). Note: nearly all actives have a fitted effect of over 50% in size. Note: potency is the fitted concentration of half-maximal effect. The settings on record: P450-Glo CYP2D6 enzyme assay, luciferin luminescence, 1 h; series mostly up to 115 µM. In a few lines:
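P450-Glo format: CYP2D6 converts a proluciferin substrate to luciferin in an NADPH-driven reaction lasting 1 h at room temperature. Light output, proportional to CYP2D6 activity, reflects interference by test chemicals.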
Background: In a reporter assay the amount or activity of a reporter protein is the signal.

In experiment [8] the target is Nuclear receptor subfamily 1 group I member 2 (Rattus norvegicus) (UniProt Q9R1A7). The experiment in a line: Rat pregnane X receptor (rPXR) activation by small molecules, qHTS assay (AID 1346983). Note: nearly all actives have a fitted effect of over 20% in size. As to conditions: rPXR luciferase reporter cells, One-Glo luminescence, 24 h; max activation: hits give high values. In a few lines: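 Luminescent readout (One-Glo luciferase, 30 min room temperature) followed 24 hr compound treatment at 37 C of rPXR cells plated 2,000 per well and preincubated 5hr; qHTS format with compounds delivered in DMSO.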
Nuclear receptor subfamily 1 group I member 2 (Rattus norvegicus), sequence (Q9R1A7 whole entry, looked up): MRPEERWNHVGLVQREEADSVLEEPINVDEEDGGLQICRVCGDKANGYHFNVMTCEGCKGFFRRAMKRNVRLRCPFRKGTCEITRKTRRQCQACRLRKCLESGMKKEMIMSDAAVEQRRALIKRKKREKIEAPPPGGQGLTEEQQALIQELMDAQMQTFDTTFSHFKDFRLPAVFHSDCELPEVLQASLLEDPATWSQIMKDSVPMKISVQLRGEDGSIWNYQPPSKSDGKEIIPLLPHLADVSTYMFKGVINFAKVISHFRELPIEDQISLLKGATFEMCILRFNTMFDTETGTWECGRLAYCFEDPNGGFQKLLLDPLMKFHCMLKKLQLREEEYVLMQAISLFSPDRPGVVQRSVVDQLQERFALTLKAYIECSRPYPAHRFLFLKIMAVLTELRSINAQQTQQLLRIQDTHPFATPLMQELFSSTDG

Experiment [9] has as its target Nuclear receptor subfamily 1 group I member 2 (Homo sapiens) (UniProt O75469). Nature of the experiment: CYP3A4 induction through human pregnane X receptor (PXR) by small molecules, qHTS assay (AID 1346984). Note: nearly all actives have a fitted effect of over 40% in size. The settings on record: DPX-2 HepG2 PXR, CYP3A4-luciferin luminescence, 24 h; series mostly up to 46.1 µM. In a few lines:
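Steps: seed DPX-2 cells, 5 hr at 37C; pin-transfer compounds; 24 hr at 37C; add Luciferin-IPA (3uM final), 3 hr at 37C; add One-Glo, 30 min RT; read luminescence.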

For experiment [10] the target is unchanged. Nature of the experiment: Human pregnane X receptor (PXR) activation by small molecules, qHTS assay (AID 1346985). Note: nearly all actives have a fitted effect of over 40% in size. As to conditions: DPX-2 HepG2 CYP3A4-luciferase, 24 h; series mostly up to 38.3 µM. The essentials: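 DPX-2 cells (HepG2 co-transfected with a PXR response element and a CYP3A4-promoter luciferase construct) were seeded at 2,000 per well, rested 5 hr at 37C, then exposed to DMSO-dissolved compounds for 24 hr. Activation was read as luciferase luminescence.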
% is set by controls: 0 for no effect and ±100 for the full control effect.

Cytochrome P450 2D6 (Homo sapiens), sequence (P10635 whole entry, looked up): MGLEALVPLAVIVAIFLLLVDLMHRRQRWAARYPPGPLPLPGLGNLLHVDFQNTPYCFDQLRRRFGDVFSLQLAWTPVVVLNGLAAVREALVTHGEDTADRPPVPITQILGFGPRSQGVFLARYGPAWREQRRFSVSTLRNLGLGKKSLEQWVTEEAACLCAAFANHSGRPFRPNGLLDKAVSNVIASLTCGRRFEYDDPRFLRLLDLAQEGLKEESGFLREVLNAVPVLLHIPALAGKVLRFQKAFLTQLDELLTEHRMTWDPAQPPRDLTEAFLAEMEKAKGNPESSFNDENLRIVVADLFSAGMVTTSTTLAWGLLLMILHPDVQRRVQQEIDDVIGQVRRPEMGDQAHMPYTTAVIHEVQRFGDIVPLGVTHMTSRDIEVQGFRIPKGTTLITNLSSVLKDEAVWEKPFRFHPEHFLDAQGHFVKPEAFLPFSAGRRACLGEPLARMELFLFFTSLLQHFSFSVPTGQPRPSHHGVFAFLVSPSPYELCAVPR

Turning to `c1ccc(CNCc2ccccc2)cc1`, the Potency result in experiment [1], in [3], in experiment [4], in [5] and in experiment [6] was “inactive” throughout. In [2], the outcome was inactive. For the same compound, in experiment [7], the Potency is 1120 nM (active).

As for `CCN1CCC[C@H]1CNC(=O)c1c(OC)ccc(Br)c1OC`, the Potency entry in [1], in experiment [3], in experiment [4], in experiment [5], in [9] and in experiment [10] was “inactive” in each case. Also, the compound was called inactive in experiment [2]. Also, the max activation in experiment [8] is 7.68%.

Regarding `Cc1cccc(C(C)(C)C)c1O`, the Potency entry in experiment [1], in [3], in experiment [4], in experiment [5] and in experiment [7] was “inactive” in each case. Moreover, in experiment [2], the compound was called inactive.

Consider `S=C(S)NCCNC(=S)S`, for which the Potency result in [1], in [3], in [4], in [5] and in experiment [7] was “inactive” in each case. For the same compound, in experiment [2], the outcome was inactive.

`C=CCCCCCC`: the Potency result in experiment [1], in [3], in experiment [4], in [5] and in [7] was “inactive” each time. In addition, the compound was called inactive in experiment [2].
